Results taken from PubChem BioAssay.
Activity calls are given as the source filed them.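 How the source made its calls, unless noted: active means inhibition of the reporter signal at or above 50%; inactive means inhibition below 50%.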

How the values were obtained:
[1] = inhibitors of TNFa-induced NFkB p65 translocation, primary screen, imaging, HUVEC, MLSMR starter and 10KST1 sets (AID 438;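 active means inhibition above 20% together with a positive visual image hit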;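 further: compound added about 3h40 before a 20 min TNFalpha stimulation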;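 on inhibition: signal is the nuclear over cytoplasmic p65 intensity ratio per well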); conditions: HUVEC TNFa-induced p65 nuclear translocation; cell count: measured here: nuclei count (cytotoxicity indicator), at 2.08 µM; inhibition: at 2 µM, stronger effect = higher value, 0% TNFa-plus-vehicle, 100% no-TNFa wells
[2] = inhibitors of mutant huntingtin aggregation, primary screen, imaging, exon1htt(103Q)mCFP cells, high-content imaging (AID 483;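 active means visual image review flags a hit and inhibition of aggregation exceeds 20%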;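 further: compound exposure lasted 3 days before fixation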;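 on nuclei count: percent of the per-plate median nuclei count of sample wells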); conditions: exon1htt(103Q)mCFP cell line, aggregate imaging, at 2 µM; inhibition of aggregation: stronger effect = higher value; nuclei count: measured here: cell count, toxicity
[3] = inhibitors of E-selectin induction by TNFa, primary screen, imaging, HUVEC, immunofluorescence, MLSMR starter and 10KST1 sets (AID 487;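 active means visually confirmed hit in the image check and inhibition above 20%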;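 on inhibition: signal is fraction of cell area covered by stained E-selectin grains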;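 on nuclei count: 100% = median nuclei count of all wells on the same plate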); conditions: HUVEC TNFalpha-induced E-selectin immunofluorescence imaging, at 2 µM; inhibition: stronger effect = higher value; nuclei count: measured here: cell number, toxicity
[4] = target: Voltage-gated potassium channel subunit beta-2 (Rattus norvegicus) (UniProt P62483); assay: KvBeta enzyme negative modulators, primary screen, biochemical, NADPH fluorescence (AID 622;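 active means fluorescence slope higher than the sample average by over 3 SD, cut at about -0.22 in these data, passing the limit was not always enough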;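 further: slope of raw intensity against log time taken from 70 to 1610 s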); conditions: recombinant KvBeta, 4-cyanobenzaldehyde reduction, at 10 µM, stronger effect = higher value
[5] = target: Voltage-gated potassium channel subunit beta-2 (Rattus norvegicus) (UniProt P62483); assay: KvBeta positive modulators, primary screen, biochemical, NADPH fluorescence (AID 623;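 active means NADPH fluorescence slope more negative than the mean of all samples by about 3 SD, 99.7% confidence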;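 further: fluorescence intensity change per second fitted from 20 to 320 s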); conditions: Recombinant KvBeta, NADPH fluorescence decrease slope, 10 min; at 10 µM; stronger effect = lower value
[6] = target: Alpha-2C adrenergic receptor (Homo sapiens) (UniProt P18825); assay: modulators of alpha2C/GIRK thallium flux, primary screen, cell-based, HEK293 alpha2C/GIRK1/2 (AID 624;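 active means fluorescence slope after compound addition differing from the mean of all screened samples at 99.7% confidence, in either direction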;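 further: slope of fluorescence ratio to pre-addition baseline per second over 15 to 24 s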); conditions: thallium flux BTC fluorescence, at 10 µM, actives lie on both sides
[7] = inhibitors of Sendai virus-induced IRF3 signaling, primary screen, TLR/RLR signaling modifier project, cell-based, Sendai virus stimulus, luciferase, 10K MLSCN set (AID 602276;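 active means inhibition at or above 50% at 10 µM; inactive means inhibition below 50%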;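 further: firefly luciferase from ISG56 promoter only with Renilla not read in this screen; 0% = Sendai virus plus DMSO and 100% = medium plus DMSO without virus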); conditions: HEK293 RL24 IRF3 luciferase reporter, at 10 µM, stronger effect = higher value
[8] = inhibitors of poly I:C-induced TLR3 signaling, primary screen, cell-based, poly I:C stimulus, luciferase, 10K MLSCN set (AID 602277); conditions: HEK293-TLR3 RL24 IRF3 luciferase reporter, at 10 µM, stronger effect = higher value

Voltage-gated potassium channel subunit beta-2 (Rattus norvegicus), sequence (P62483 whole entry, looked up): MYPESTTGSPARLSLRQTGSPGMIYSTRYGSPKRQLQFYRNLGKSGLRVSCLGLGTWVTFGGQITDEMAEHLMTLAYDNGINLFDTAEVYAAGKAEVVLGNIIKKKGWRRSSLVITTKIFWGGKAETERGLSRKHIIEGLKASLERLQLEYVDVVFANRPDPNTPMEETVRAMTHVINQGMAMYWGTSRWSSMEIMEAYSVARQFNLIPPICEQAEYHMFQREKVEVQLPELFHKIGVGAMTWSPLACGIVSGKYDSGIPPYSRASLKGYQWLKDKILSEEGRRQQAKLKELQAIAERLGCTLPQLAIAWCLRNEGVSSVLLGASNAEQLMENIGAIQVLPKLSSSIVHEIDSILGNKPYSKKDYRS
Alpha-2C adrenergic receptor (Homo sapiens), sequence (P18825 whole entry, looked up): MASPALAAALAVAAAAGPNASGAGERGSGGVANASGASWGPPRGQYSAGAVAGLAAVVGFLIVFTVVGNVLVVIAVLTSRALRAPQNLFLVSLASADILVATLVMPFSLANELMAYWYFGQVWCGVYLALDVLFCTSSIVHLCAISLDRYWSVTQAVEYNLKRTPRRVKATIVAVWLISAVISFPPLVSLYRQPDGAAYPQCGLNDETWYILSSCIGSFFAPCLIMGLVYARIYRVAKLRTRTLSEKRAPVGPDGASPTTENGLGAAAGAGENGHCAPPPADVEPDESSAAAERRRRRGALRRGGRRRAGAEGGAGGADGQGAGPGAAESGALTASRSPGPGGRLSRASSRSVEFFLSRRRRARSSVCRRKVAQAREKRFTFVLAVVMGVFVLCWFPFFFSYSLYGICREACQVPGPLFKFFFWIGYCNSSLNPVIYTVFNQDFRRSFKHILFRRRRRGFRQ

Compound | cell count [1] | inhibition [1] | inhibition of aggregation [2] | nuclei count [2] | inhibition [3] | nuclei count [3] | fluorescence slope [4] | NADPH fluorescence slope [5] | slope [6] | inhibition [7] | inhibition [8]
O=C1CC(c2ccc(F)c(Br)c2)C2=C(CCCC2=O)N1 (configuration not stated) | 334 | -6.7% (inactive) | -9.9% (inactive) | 113% | -63% (inactive) | 108% | -0.327 (inactive) | 4e-06 (inactive) | 0.00275 (inactive) | -0.311% (inactive) | 26.9% (inactive)
COc1cc2c(N3CCOCC3)cc(O)c(CC(=O)Nc3ccccc3)c2cc1OC | 217 | 2.5% (inactive) | 0.7% (inactive) | 107% | -63.7% (inactive) | 101% | -0.344 (inactive) | -3.7e-06 (inactive) | 0.00641 (inactive) | -3.63% (inactive) | 7.05% (inactive)
Cc1csc(NC(=O)c2cc3c(s2)-c2ccccc2OC3)n1 | 417 | 8.8% (inactive) | 27.8% (inactive) | 121% | -27.8% (inactive) | 103% | -0.247 (inactive) | -1.9e-06 (inactive) | 0.00681 (inactive) | -42% (inactive) | -118% (inactive)
O=C(CSc1nnc(C2CC2)n1Cc1ccccc1)c1ccc(S(=O)(=O)N2CCOCC2)cc1 | 426 | 15.8% (inactive) | 1.1% (inactive) | 96.7% | -55.3% (inactive) | 112% | -0.412 (inactive) | -0.000138 (inactive) | 0.00543 (inactive) | 13.7% (inactive) | 24% (inactive)
CCN1C(=O)c2ccccc2S(=O)c2ccc(C(=O)NC3CC3)cc21 (configuration not stated) | 533 | 0.6% (inactive) | 20.1% (inactive) | 74.1% | 6.3% (inactive) | 104% | -0.505 (inactive) | -2.6e-05 (inactive) | 0.0077 (inactive) | 17.3% (inactive) | 24% (inactive)
CCOC(=O)C1=C(C)NC(=O)NC1c1ccc(OCCO)c(OC)c1 (configuration not stated) | 634 | -12.8% (inactive) | -2.9% (inactive) | 102% | 30.3% (inactive) | 89.2% | -0.468 (inactive) | -4.3e-05 (inactive) | 0.00652 (inactive) | -1.76% (inactive) | 25.5% (inactive)
Cc1coc2cc3oc(=O)c4c(c3cc12)CCC4 | 714 | 6.7% (inactive) | -13.1% (inactive) | 59.7% | -48.2% (inactive) | 135% | -0.566 (inactive) | -1.8e-05 (inactive) | 0.00717 (inactive) | -1.57% (inactive) | -5.8% (inactive)
CCN(CC)CCCN1C(=O)C(O)=C(C(C)=O)C1c1cccc(OC)c1 (configuration not stated) | 468 | 7.8% (inactive) | 3.9% (inactive) | 97.3% | -142% (inactive) | 105% | -0.367 (inactive) | -4.4e-05 (inactive) | 0.00698 (inactive) | 11.2% (inactive) | 13.5% (inactive)
COC(=O)c1ccc(CNC(=O)CSc2nc3sc(C)c(C)c3c(=O)n2C)o1 | 319 | 3.3% (inactive) | 12.1% (inactive) | 94.6% | 5.6% (inactive) | 95.6% | -0.434 (inactive) | -4e-05 (inactive) | 0.00252 (inactive) | -0.162% (inactive) | 29.6% (inactive)
COc1ccccc1Oc1ccc(S(=O)(=O)N2CCOCC2)cc1S(=O)(=O)N1CCOCC1 | 242 | 2.9% (inactive) | 24.3% (inactive) | 106% | -142% (inactive) | 132% | -0.377 (inactive) | 5.2e-07 (inactive) | 0.00572 (inactive) | 10% (inactive) | 1.69% (inactive)
O=C1NC(Nc2ccccn2)(C(F)(F)F)C(=O)N1c1ccc(F)cc1 (configuration not stated) | 483 | -1.9% (inactive) | -9.8% (inactive) | 110% | -79.1% (inactive) | 111% | -0.582 (inactive) | -4.6e-05 (inactive) | 0.00277 (inactive) | 13.9% (inactive) | 6.37% (inactive)
CCCCOc1cc(=O)[nH]c(=O)[nH]1 | 379 | 11.7% (inactive) | 14.6% (inactive) | 84.2% | 5.6% (inactive) | 89.2% | -0.383 (inactive) | -5.2e-06 (inactive) | 0.00308 (inactive) | 10.4% (inactive) | 8.55% (inactive)
CCCn1c(C)nc2c(c1=O)c1nc3ccccc3nc1n2CCc1ccccc1 | 470 | -3.1% (inactive) | 6.9% (inactive) | 100% | -102% (inactive) | 222% | -0.303 (inactive) | 2.6e-05 (inactive) | 0.00428 (inactive) | 3.36% (inactive) | 0.543% (inactive)
CCOC(=O)C(C)n1cnc2c(nnn2Cc2ccc(C)cc2)c1=O (configuration not stated) | 618 | -3.7% (inactive) | 6% (inactive) | 91.7% | -1.8% (inactive) | 86.9% | -0.503 (inactive) | -0.000137 (inactive) | 0.00481 (inactive) | 16.6% (inactive) | 20.1% (inactive)
O=C(CCN1C(=O)COc2ccccc21)NCCN1CCN(c2cccc(Cl)c2)CC1 | 597 | -3.6% (inactive) | 0.2% (inactive) | 88.9% | -68.5% (inactive) | 112% | -0.602 (inactive) | -2.6e-06 (inactive) | 0.00502 (inactive) | 7.8% (inactive) | 7.33% (inactive)
O=C(OCCN(CCOC(=O)c1ccncc1)S(=O)(=O)c1cccs1)c1ccncc1 | 888 | 10.8% (inactive) | -22.1% (inactive) | 110% | -180% (inactive) | 123% | -0.581 (inactive) | 1e-05 (inactive) | 0.00486 (inactive) | 7.42% (inactive) | 11.5% (inactive)
Cc1ccc(S(=O)(=O)NC(C)C(=O)Nc2ccc(C(N)=O)cc2)cc1 (configuration not stated) | 707 | 1.6% (inactive) | 1.1% (inactive) | 77.4% | -22.5% (inactive) | 105% | -0.521 (inactive) | 1.6e-05 (inactive) | 0.0049 (inactive) | -2.81% (inactive) | 2.56% (inactive)
O=C(NCc1ccco1)c1cccn2c(=O)c3sccc3nc12 | 452 | -1.9% (inactive) | -0.8% (inactive) | 96% | 19.6% (inactive) | 101% | -0.112 (inactive) | -7.3e-06 (inactive) | 0.00303 (inactive) | -2.36% (inactive) | -2.82% (inactive)
Cc1cc(C)n(-c2nc3c(c(=O)[nH]c(=O)n3C)n2Cc2ccc(F)cc2)n1 | 402 | 1.3% (inactive) | -21.6% (inactive) | 94.4% | -7.5% (inactive) | 102% | -0.324 (inactive) | -3.8e-05 (inactive) | 0.00739 (inactive) | 13% (inactive) | 13.7% (inactive)
COc1ccc(-c2noc(-c3ccccc3C(=O)NCc3ccco3)n2)cc1 | 331 | 9.3% (inactive) | -16.3% (inactive) | 77.4% | -64.4% (inactive) | 99.2% | -0.592 (inactive) | -4.7e-05 (inactive) | 0.00789 (inactive) | -8.85% (inactive) | -39.1% (inactive)
CCCOc1ccc(N2C(=O)CC(SCCN)C2=O)cc1 (configuration not stated) | 428 | -8.7% (inactive) | -9.8% (inactive) | 116% | -48.7% (inactive) | 116% | -0.4 (inactive) | -1.8e-05 (inactive) | 0.00441 (inactive) | -37.6% (inactive) | -77.1% (inactive)
COc1cc(NC(=O)c2cccs2)cc(OC)c1 | 306 | -14.2% (inactive) | 33% (inactive) | 82.6% | -201% (inactive) | 96.7% | -0.337 (inactive) | -4.5e-05 (inactive) | 0.00448 (inactive) | -38.7% (inactive) | -64.2% (inactive)
CCCC(=O)C1=C(N(C)c2ccccc2)CC(C)(C)C(C(=O)OC)C1=O (configuration not stated) | 429 | -0.3% (inactive) | 3.6% (inactive) | 92.5% | -8.2% (inactive) | 121% | -0.445 (inactive) | -7.2e-06 (inactive) | 0.00268 (inactive) | 9.63% (inactive) | 33.4% (inactive)
COC(=O)n1c(=S)oc2cc(Cl)ccc21 | 673 | 8.2% (inactive) | -25.1% (inactive) | 106% | 16.4% (inactive) | 93% | -0.638 (inactive) | 1.8e-05 (inactive) | 0.0107 (inactive) | 16.6% (inactive) | 31.1% (inactive)
CC(C)(C)C(=O)CNS(=O)(=O)c1ccc(S(=O)(=O)NC2CCCC2)cc1 | 479 | 6% (inactive) | 2.6% (inactive) | 113% | -35.9% (inactive) | 94.4% | -0.47 (inactive) | 2.8e-05 (inactive) | 0.00543 (inactive) | 9.9% (inactive) | 22.1% (inactive)
CCOC(=O)c1c(C)c(C(=O)NCCN2CCOCC2)c(C)n1C | 607 | -11.6% (inactive) | 13% (inactive) | 88.4% | 1.3% (inactive) | 103% | -0.496 (inactive) | -8.5e-05 (inactive) | 0.00563 (inactive) | 13.6% (inactive) | 22.1% (inactive)
COc1ccc(N2CCN(CCCNS(=O)(=O)c3c(C)noc3/C=C/N(C)C)CC2)cc1 | 561 | 8.7% (inactive) | -4.3% (inactive) | 101% | -36.7% (inactive) | 73.9% | -0.54 (inactive) | -6e-05 (inactive) | 0.00583 (inactive) | 3.23% (inactive) | 38.9% (inactive)
